Screening data deposited in PubChem BioAssay by several laboratories.
CYP2C19 inh = inhibitors of human CYP2C19 | P33261 | actives 21% (n = 96,000) | AID 778 | inhibition, % at 5 µM | CYP2C19 Supersomes, luciferin-H EGE luminescence, 30 min;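 active means CYP2C19 inhibition above a set limit at 5 µM in the primary screen, cut at about 50% in these data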;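 further: plate controls were negative control wells for no effect and 2.5 mM tranylcypromine positive control for full effect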
Target sequence (P33261 whole entry, looked up): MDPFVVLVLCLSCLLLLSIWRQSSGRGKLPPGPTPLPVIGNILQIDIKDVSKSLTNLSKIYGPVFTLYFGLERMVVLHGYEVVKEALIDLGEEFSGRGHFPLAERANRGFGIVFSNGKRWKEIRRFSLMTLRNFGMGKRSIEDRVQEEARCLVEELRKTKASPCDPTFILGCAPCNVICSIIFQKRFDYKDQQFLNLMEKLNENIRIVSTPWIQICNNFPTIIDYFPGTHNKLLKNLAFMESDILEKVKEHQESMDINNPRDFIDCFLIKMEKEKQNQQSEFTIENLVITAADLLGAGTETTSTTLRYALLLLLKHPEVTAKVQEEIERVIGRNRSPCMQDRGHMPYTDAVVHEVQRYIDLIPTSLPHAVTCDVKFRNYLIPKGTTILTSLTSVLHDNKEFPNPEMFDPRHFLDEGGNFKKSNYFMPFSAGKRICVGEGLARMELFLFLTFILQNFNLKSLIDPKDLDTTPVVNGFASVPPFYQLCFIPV
CYP2C9 act = CYP2C9 (human) activation. recombinant CYP2C9, luciferin-H conversion, luminescence; stronger effect = higher value; factor 1 = untreated enzyme, 0 = blocked. actives 1.4% (n = 96,000). P11712. activation factor at 5 µM. AID 1024;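 active means activation factor of 2 or more for CYP2C9 at a 5 µM dose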;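 further: 0 = sulfaphenazole-blocked wells and 1 = vehicle-only wells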
E-sel TNF inh = blocks E-selectin expression induced by TNF alpha; HUVEC TNFa-induced E-selectin immunofluorescence, high content; inhibition, % at 2 µM; actives 0.71% (n = 120,000); AID 1246;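 active means inhibition above the batch mean plus 3 SD, and confirmed as a hit on visual image review, cut at about 43% in these data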;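 further: 0% = TNF-stimulated DMSO wells and 100% = unstimulated control wells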
CYP2C19 activ = increases human CYP2C19 enzyme activity. P33261. 96,000 tested, under 10 active. recombinant CYP2C19, luciferin-H EGE luminescence; stronger effect = higher value; 0 = fully inhibited enzyme, 1 = untreated enzyme. activation factor at 5 µM;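 active means activation factor of at least 2 at 5 µM in the primary screen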;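 further: 0 = wells with 2.5 mM tranylcypromine and 1 = vehicle-only wells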
cytoskel mod = modifiers of cytoskeleton assembly. inhibition, % at 2 µM. actives 0.18% (n = 91,000). HUVEC TNFa F-actin phalloidin imaging, high content;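 active means inhibition above the batch mean plus 3 SD and confirmed as a hit by visual image inspection, cut at about 30% in these data, passing the limit was not always enough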
CYP2C9 inhib = blocks human cytochrome P450 2C9; P11712; CYP2C9 Supersomes, luciferin-H conversion, luminescence; inhibition, % at 5 µM; actives 20% (n = 96,000); AID 777;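 active means blocking of liver enzyme CYP2C9 beyond about 50% at 5 µM, limit read from the data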
Active calls of the source: *; . = not tested or not shown. Compounds with a hit are over-represented: about 22% of the library has one in this group of screens.

SMILES | CYP2C19 inh | CYP2C9 act | E-sel TNF inh | CYP2C19 activ | cytoskel mod | CYP2C9 inhib
Cc1oc2cc(O)ccc2c(=O)c1Oc1ccccc1Br | 27.2 | 1.6 | -15.6 | 0.7 | . | -60.5
C=C1C(=O)[C@@]23[C@H](O)C[C@@H]4C(C)(C)CC[C@H](O)[C@@]4(C)[C@@H]2CC[C@@H]1[C@H]3O | . | . | 58.2* | . | . | .
CCOCCCNC(=O)CCc1ccc(S(=O)(=O)Nc2ccc(C)cc2)cc1 | . | . | 22.3 | . | . | .
O=C(CN1CCN(c2ccccc2)CC1)Nc1ccccc1C(F)(F)F | 26.3 | 0.7 | -25.3 | 0.7 | . | 27.1
Cc1ccccc1C(=O)NC(=S)Nc1sc2c(c1C#N)CCCC2 | 44.6 | 0.3 | -6.5 | 0.6 | 4.2 | 74.1*
COC(=O)Cn1cnc2c(C#N)c3n(c2c1=O)CCCC3 | 6.0 | 1 | . | 0.9 | -16.9 | -2.3
Cn1c(=O)oc2cc(S(=O)(=O)NCCc3ccccc3)ccc21 | 79.9* | 1.4 | -36.4 | 0.2 | . | -35.6
COc1ccc(S(=O)(=O)Cc2ccc(C(=O)N3CCN(c4cccc(C)c4)C(C)C3)o2)cc1 (stereo not drawn) | 58.5* | 0.1 | . | 0.4 | . | 90.2*
CCc1ccc(C2N(c3ccc(OC)cc3)C(=O)C3CCCN32)cc1 (stereo not drawn) | 32.8 | 0.2 | . | 0.7 | -4.2 | 76.4*
CC1=NOC2(C1)N(C)c1ccccc1C2(C)C (stereo not drawn) | 58.4* | 0.8 | -10.6 | 0.4 | . | 19.2
COc1ccc2nc(NC(=O)C3COc4ccccc4O3)sc2c1 (stereo not drawn) | 56.7* | 0.5 | 19.6 | 0.4 | -3.1 | 45.1
Cn1c(=O)oc2cc(S(=O)(=O)N3CCC4(CC3)OCCO4)ccc21 | 75.3* | 1 | . | 0.2 | 32.3 | -2.2
COc1ccc(NC(=O)C2CCN(c3nnnn3-c3ccccc3)CC2)cc1 | 7.6 | 0.8 | -1.0 | 0.9 | -1.9 | 20.2
CCOC(=O)c1sc2nccc(N(C)C)c2c1N=CNOCc1c(F)cccc1Cl | 76.8* | 0.1 | 2.1 | 0.2 | 10.8 | 91.5*
O=C(Cn1cc2c(n1)CCCC2)Nc1ccccc1Br | 90.0* | 0.3 | . | 0.1 | -7.1 | 67.1*
Clc1ccc(CSc2cc3c(nn2)-c2ccccc2CC3)cc1Cl | 24.9 | 0.7 | 41.8 | 0.8 | 18.1 | 30.6
CCOC(=O)C(=O)NC(C)c1ccccc1 (stereo not drawn) | . | . | -28.7 | . | . | .
O=C(O)Cn1nc(C(F)(F)F)c2c1CCCCC2 | 9.9 | 0.7 | . | 0.9 | 7.8 | 27.1
CCC1Oc2ccc(C)cc2N(CC(=O)NCC2COc3ccccc3O2)C1=O (stereo not drawn) | 92.7* | 0.6 | . | 0.1 | 9.2 | 37.8
O=c1c2c3c(sc2nc2n1CCC2)CCC3 | -2.6 | 0.9 | 4.2 | 1 | 37.3* | 12.5
O=C(CSc1nnc(-c2cccnc2)o1)Nc1ccccn1 | -2.1 | 1.1 | -16.3 | 1 | -16.1 | -6.9
COc1ccc(/C=C2/C(=O)N=C3SCCN32)cc1 | 23.6 | 0.9 | -20.6 | 0.8 | -3.8 | 6.3
Cc1cc(C)cc(OC2CCCCC2NS(=O)(=O)c2ccccc2)c1 (stereo not drawn) | . | . | 2.0 | . | . | .
O=C(NC1CCCCC1)c1ccc(Cn2cc(Cl)cn2)cc1 | -0.9 | 0.7 | 3.0 | 1 | . | 27.4
COCCN(C(=O)/C=C/c1ccccc1)c1nnc(-c2cccnc2)s1 | . | . | -13.8 | . | . | .
SMILES | CYP2C19 inh | CYP2C9 act | E-sel TNF inh | CYP2C19 activ | cytoskel mod | CYP2C9 inhib
COc1cc(C(=O)Nc2ccc(O)cc2C(=O)O)ccc1OC(C)=O | -4.3 | 0.9 | . | 1 | 12.2 | 12.4
Cc1ccc2c3c1C1(C(=O)N3C(C)(C)CC2C)C(C#N)=C(N)Oc2cc(O)ccc21 (stereo not drawn) | 69.7* | 0.1 | -16.4 | 0.3 | -8.0 | 89.3*
Nn1c(SCc2cccc(C(F)(F)F)c2)nnc1-c1ccco1 | 94.4* | 1.6 | -2.5 | 0.1 | -7.8 | -60.7
CCC1Oc2ccc(C)cc2N(CC(=O)NCCN2CCCCCC2)C1=O (stereo not drawn) | 5.6 | 0.9 | -9.3 | 0.9 | 8.2 | 9.1
COc1cccc(OC)c1OCC(C)CNCC1CCCO1 (stereo not drawn) | 6.3 | 0.9 | 32.7 | 0.9 | 7.5 | 6.1
Cc1cc(N/N=C/c2ccc(Cl)cc2Cl)nc(NCc2ccccc2)n1 | . | . | -10.4 | . | . | .
Cc1ccccc1Nc1nnc(C)c(=O)n1N | 22.4 | 1.1 | 9.2 | 0.8 | -26.1 | -7.0
Cc1onc(-c2ccccc2Cl)c1C(=O)Nc1ccc2c(c1)OCO2 | 70.8* | 0.5 | . | 0.3 | -12.7 | 52.6*
COC(=O)C1=C(CN2CCSCC2)NC(=O)NC1c1cc(C)ccc1C (stereo not drawn) | 18.6 | 1 | -21.2 | 0.8 | -4.9 | -0.3
COc1ccccc1-n1cnc2cc(NS(=O)(=O)c3ccc(Br)cc3)ccc21 | 98.4* | 0 | 15.0 | 0 | -5.0 | 99.4*
COC(=O)c1cccc(NC(=O)CN2CCN(c3ccc(OC)cc3)CC2)c1 | 64.6* | 0.1 | . | 0.4 | 0.0 | 85.6*
COC(=O)c1cc(Br)c(=O)n(Cc2ccc(OC)c(OC)c2)c1 | 45.6 | 0.5 | . | 0.5 | 29.4 | 50.7*
CCOC(=O)N1CCC(NC(=O)c2cccc3c2C(=O)N(Cc2cccnc2)C3)CC1 | 14.7 | 0.4 | -58.0 | 0.9 | . | 56.5*
Cc1cc(OCCCn2ccnc2)ccc1C(C)C | . | . | -22.6 | . | . | .
O=C(Nc1ccccc1)c1ccccc1N=Cc1ccccc1O | . | . | 19.6 | . | . | .
Cc1cc(C)c(C#N)c(SCS(=O)Cc2ccc(Cl)cc2)n1 (stereo not drawn) | 94.9* | 0.4 | -2.3 | 0.1 | 25.4 | 58.9*
Cc1ccc(SCCC(=O)N2CCOCC2)cc1 | 95.1* | 0.9 | -10.4 | 0 | 4.2 | 14.7
CCCCCCNS(=O)(=O)c1ccc(OC)c(OC)c1 | 85.4* | 2.3* | . | 0.1 | 7.3 | -134.6
N#CCSc1nc(Nc2ccc3c(c2)OCO3)c2ccccc2n1 | 18.7 | 0.2 | . | 0.8 | 10.3 | 79.9*
Cc1cc(C)n(C(=O)CN2C(=O)c3ccccc3C2=O)n1 | 6.0 | 0.8 | -22.2 | 0.9 | -2.0 | 15.9
O=C(Nc1nnc(-c2ccncc2)o1)c1ccccc1F | . | . | 8.5 | . | . | .
COCCNC(=O)c1c(N)n(/N=C/c2cccs2)c2nc3ccccc3nc12 | 8.9 | 0.4 | -0.9 | 0.9 | 8.9 | 60.7*
O=C(Nc1ccncc1)C1COc2ccccc2O1 (stereo not drawn) | 96.1* | 0.5 | 16.7 | 0 | 8.1 | 52.4*
